The record followed here is PubChem BioAssay AID1508600 (Functional Genomics Laboratory (NCATS/FGL), 2020).

In all, about 53,000 sequences went through this assay and about 3,700 (7%) were called active.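 The calls were made as follows: active = gene knockdowns whose robust z-score for IL-1 alpha signal is at least 2 or at most -2, so actives lie on both sides; inactive = the rest.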 This excerpt belongs to a sample that is enriched for actives.

The experiment can be described thus: Components of the Cytosolic LPS Sensing Pathway: Gene Identification via Genome-wide siRNA Screen.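 Also: robust z of the log signal after scaling to non-targeting control siRNA wells of the plate.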 The following applies: RAW264.7 macrophages, IL-1a HTRF, actives lie on both sides, screened at 100 nM (by protocol), cells primed 5 h with Pam3CSK4 first. The procedure, abridged:
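Cells (RAW264.7, 1×10^4 per well) were transfected with siRNA at 100 nM and cultured 48h at 37 degrees C. Pam3CSK4 was added for 5 hours; LipidA transfection followed for 24 hour. IL-1a was then measured by HTRF.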
In general terms: Time-resolved FRET reads energy transfer from a long-lived donor to a nearby acceptor.
On to GGACUAAGAUUUGUGUUAGTT against Ccdc127, for which the z-score is 2.15 (active).

“GGAAAAAGAGGCCUCAAAGTT against Nek5”: the z-score is 1.46 (inactive).

Turning to CCUUUACUGUCCAUUCCGATT against Stxbp2, the z-score is -0.533 (inactive).

Turning to GGAUUUGAAAUAGGAAUAGTT against Sh3yl1, the z-score is 0.689 (inactive).

For the sequence GGAGCCUCCAAGUUGUAAGTT against Ifi27l2b, the z-score is 0.748 (inactive).

For the sequence GGCAGAACUCAAAUUCUUGTT against AW209491, the z-score is -0.35 (inactive).

In the case of CCCUCACAGUAACCUGUCGTT against Espl1, the z-score was -2.56 (active).

In the case of CCUAAAUCCUUUUGAACCCTT against Anapc16, the z-score is 0.295 (inactive).

For GGAUGUGAAUGAGUGUGAGTT against Fbln7, the z-score was 0.368 (inactive).

For GGCAUAGUGAAUUUAGUCUTT against Iqub, the z-score is 0.526 (inactive).

Turning to GCUACUGCAUUCUCUAUCATT against Actl9, the z-score was 1.94 (inactive).

Regarding GGGACAGCUUUUGUGACUCTT against Raver1, the z-score was -2.16 (active).

Consider GCCCUGAGACCACGAUAUUTT against AF067063, for which the z-score was 1.48 (inactive).

For CCAGAGCCCAAGCCAAGUUTT against Nanos3, the z-score was 0.639 (inactive).

Regarding GCAAACUCAAGGCAUACAUTT against A930017M01Rik, the z-score is 4.27 (active).

As to GCUUAAACCGCCUAUGUUCTT against Spcs1, the z-score was 0.782 (inactive).

Turning to GGAGUUUGGAAUAAAAAGGTT against Flt3, the z-score was -0.173 (inactive).

As to GGAACACCAUCAUCAGUCATT against Ephb2, the z-score is -0.448 (inactive).

As to GGCCAAUUUCUUCACUUCUTT against Ints11, the z-score is -0.809 (inactive).

Consider GGCAAUUCUUAACCUGUCCTT against Tacc1, for which the z-score was -2.75 (active).

With GCUGCACGCACUGAUCAAGTT against Tjap1, the z-score is 1.02 (inactive).

For the sequence “GGUCUUCAACAACAUUAUCTT against Hid1”, the z-score is 1 (inactive).

With GCUGGCUUUAAAAAUAUCUTT against Nt5dc3, the z-score is 0.174 (inactive).

Take GGAUCACAGCAGAAGAAAUTT against Tmem144: the z-score was -2.95 (active).

Regarding GGUGAAAAUACAUUGCCAGTT against Plk4, the z-score is -0.712 (inactive).

As for CCAGAUCCUAAAGUCUUUATT against Trpd52l3, the z-score was 0.677 (inactive).

Take GGAAAACAACACGAUGAAATT against Tex13b: the z-score was -1.72 (inactive).

Regarding GGAUCCUCUCAUUAAGAAATT against Gabra1, the z-score was -1.15 (inactive).

CUAGAUGCACAGAAUAGCATT against Prm1: the z-score was -1.83 (inactive).

Consider GGGUCUGCUACAUCUUCGGTT against Ino80e, for which the z-score is 2.27 (active).

On to GGUUUACCCAUCUUGGCCATT against Vwf, for which the z-score was -0.501 (inactive).

In the case of GGUCCUUUUUUCAACCAGCTT against Sh3gl1, the z-score was -0.259 (inactive).

Take GGCACUACAACGGAACUCATT against Slco5a1: the z-score was -1.82 (inactive).

Take GGCAAUCCCAUAGAGGCUGTT against Mief2: the z-score was -2.64 (active).

Regarding GGAGUUUUCAAAAAACAGATT against Dsc2, the z-score is -0.356 (inactive).

As to GGCAUUGAGAAGUUUGAAGTT against Fmo9, the z-score was -1.07 (inactive).

For the sequence CCUGUAUACUAUCACUUGUTT against Casp8, the z-score is 0.103 (inactive).

As for GGCUCUUGUCACAUGAUCATT against Jagn1, the z-score was -1.77 (inactive).

GGUUGUCUUGACACCCUACTT against Tnfrsf1b: the z-score is -2.21 (active).

As for GGAGGUAAAUGAAAAAUCUTT against Nop56, the z-score was 0.611 (inactive).

With CCUGGCUGUAAUCACCAUCTT against Olfr1160, the z-score is 0.953 (inactive).

For GGAGACAACAACAAGACAUTT against Tbk1, the z-score was 3.12 (active).

As to GCCAAGGACUCAGUGAAUGTT against Iqsec2, the z-score was -1.19 (inactive).

On to GGAGAGAGGACAACUUCUCTT against Mrm1, for which the z-score was 1.3 (inactive).

On to GCCACUAGUGAAGACAUCCTT against Adamtsl1, for which the z-score was -0.149 (inactive).

As to GGAACAUUUUGGAAAAGACTT against 1300017J02Rik, the z-score was -0.0855 (inactive).

For GGAACCAAAAGCCUGGCGATT against Pkd1l3, the z-score was -1.68 (inactive).

As to GGCAGCUGAAAGAAGAUCUTT against Dffa, the z-score is 3.21 (active).

For GGAAAAAACCACGAUUGAGTT against Pecam1, the z-score is -0.434 (inactive).

With CGAGGACAAAAAUACCGACTT against Supt6, the z-score is -1.51 (inactive).

Turning to GGGAGUAGAGAUCAAAGGCTT against Cfb, the z-score was -0.0723 (inactive).

Turning to GGAGGUCAAAGUAAACUGGTT against Tial1, the z-score is 2.2 (active).

As for GCAUCUUAACACAUGUAAATT against Zfp369, the z-score was -0.834 (inactive).

On to GGGCCUAUGCUUACAAACGTT against Pkp3, for which the z-score was 2.37 (active).

For GGAUGAGAAUGGUUAUACUTT against Asz1, the z-score was 0.328 (inactive).

On to GGCCGCCAUUUUGGCAAGATT against Fbxo27, for which the z-score is 3.41 (active).

As to CGAAAAGGUGUGGCCAUCATT against Eif4a3, the z-score is -0.664 (inactive).

For GCAGACGACAAGUUCUACATT against Tbcb, the z-score is -0.666 (inactive).

Consider GGUGGUCCAGAAUUUUGCATT against Cotl1, for which the z-score is 0.386 (inactive).

Turning to GGAGUACUUUGGAAUAGCATT against Frmd4a, the z-score was -0.467 (inactive).

Consider GGUUCUGAGUAUUUAAAGCTT against Nt5dc3, for which the z-score was 2.21 (active).

Turning to GAUUGGCUUCAAUCUAGUCTT against Olfr713, the z-score is 0.701 (inactive).

Regarding GCACUUACCGGAUCCAUUGTT against Clk4, the z-score was -0.793 (inactive).

With GGUCACCAUCAUCAUCAAUTT against Carmil1, the z-score was 0.484 (inactive).

With CGCAGAACCCUGGUUUCUATT against Trappc11, the z-score is -0.232 (inactive).

In the case of GGUAAAGGGUUCUUGGACATT against Eps15l1, the z-score is -0.156 (inactive).

For GCCGGAAGAUAAGGCUCAUTT against Gap43, the z-score was -2.2 (active).

In the case of CCUCUUCGGGAAAAUUCUATT against Dao, the z-score is -0.083 (inactive).

Take GCAACUUAAAGGCAUCUCCTT against Sntn: the z-score is 1.53 (inactive).
